Bioassay records (PubChem BioAssay)
Shown are actives, neighbours in structure and some others; about 19% of the full set was active somewhere.
IL1B secr inh = blocks inflammasome-driven IL-1 beta release. THP-1 LPS/ATP IL-1B secretion, AlphaLISA, 16 h; stronger effect = lower value. activity change, % at 57.5 µM. actives 4.7% (n = 360,000); in the data active = activity change below about -50%; inconclusive = mostly about -30% to -49%; note: % is set by controls: 0 for no effect and ±100 for the full control effect
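Secreted IL-1B measured by AlphaLISA bead assay after 16 h compound exposure of THP-1 cells; compounds (final up to 57.5 uM) added 1 h before LPS (250 ng/mL) and ATP (1.25 mM) stimulation; lower signal means less secretion.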
SW480 rereplic = induces DNA re-replication in SW480 colon adenocarcinoma cells; SW480 DNA re-replication, Hoechst DNA content imaging, 48 h; Potency, µM (series often up to 46.1 µM), for inactives: top-dose re-replication activation, actives largely listed as activators; actives 1.8% (n = 340,000); AID 624297; note: potency is the fitted concentration of half-maximal effect; % of control where 0% means no effect; nearly all actives have a fitted effect of over 55% in size
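Compounds, transferred as 23 nL by pin tool, were incubated with cells for 48 hr; DNA content per nucleus was then quantified by Hoechst staining and fluorescence plate imaging.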
DT40 TDP1 CPT = growth inhibition of DT40 Tdp1-/-;hTDP1 cells with camptothecin (screen for TDP1 inhibitors) | chicken DT40 Tdp1-/-;hTDP1 cells + 20 nM CPT, ATP luminescence, 48 h | Potency, µM (top dose mostly 46.2 µM), without a hit: top-dose activity change, negative = growth inhibition, most hits filed as inhibitors | actives 12% (n = 420,000) | AID 686979; note: potency is the fitted concentration of half-maximal effect; % is set by controls: 0 for no effect and ±100 for the full control effect; nearly all actives have a fitted effect of over 55% in size
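Cell growth measured by CellTiter-Glo luminescence after a minimum 48 h, 37 C compound exposure with 20 nM CPT in Tdp1-knockout DT40 cells stably expressing hTDP1, seeded 400/well; qHTS titration format.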
TDP1 cell noCPT = qHTS for Inhibitors of human tyrosyl-DNA phosphodiesterase 1 (TDP1): qHTS in cells in absence of CPT | DT40 Tdp1-/- hTDP1 cells, no CPT, ATP luminescence, 48 h | actives 15% (n = 420,000) | Potency, µM (highest dose often 46.2 µM), for inactives: top-dose activity change, negative = growth inhibition, hits mostly inhibitors; note: potency is the fitted concentration of half-maximal effect; % is set by controls: 0 for no effect and ±100 for the full control effect; nearly all actives have a fitted effect of over 55% in size
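Cells were dispensed at 400 per well, compounds added by pin tool, plates incubated ≥48 hr at 37 °C, then CellTiter-Glo added for 30 min at room temperature before luminescence reading. Line: DT40 Tdp1-/- complemented with hTDP1; camptothecin omitted.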
MCF10A rerep = induces DNA re-replication in MCF 10a normal breast cells; MCF 10A DNA re-replication, Hoechst nuclear intensity, 48 h; Potency, µM (doses to about 46.1 µM), for inactives: at the top dose activity, positive = re-replication, actives largely listed as activators; actives 2.9% (n = 350,000); note: potency is the fitted concentration of half-maximal effect; % of control where 0% means no effect; nearly all actives have a fitted effect of over 50% in size
Chronic BCR inh = blocks chronic active B-cell receptor signaling; ABC-DLBCL IkBa-CBG/CBR reporter, luminescence ratio, 4 h; Potency, µM (top dose mostly 46.1 µM), without a hit: at the highest dose activity change, negative = inhibition, actives largely listed as inhibitors; actives 0.05% (n = 340,000); AID 493014; active = well fitted inhibition curve with a large enough effect in the signal ratio, with a control signal flat, not every such curve was filed as active; inconclusive = small, poorly fitted or top-dose-only effect, or effect the other way, or a change in a side signal; the % refers to the signal ratio;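 note: potency is the fitted concentration of half-maximal effect; plate controls were basal doxycycline-induced cells for no effect and cells given 10 µM MG132 for full effect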
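Doxycycline induced both beetle luciferases in TMD8 lymphoma cells; IKK-driven degradation limits the IkappaBalpha-fused green signal, while red luminescence normalises for cell number and nonspecific effects. Compounds tested up to 46 uM, 4 hrs.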
* hit, by the source's call. Unless noted, calls come from the whole dose curve; as a rule, active = well fitted curve in the direction sought with a large enough effect; inconclusive = small, poorly fitted or top-dose-only effect, or another doubt; inactive = no such curve, though single readings can be large; an effect the other way counts as inactive or inconclusive.

Cc1ccc(-c2nnc(SCC(=O)N/N=C/c3ccccc3C(=O)O)n2-c2ccccc2)cc1 was read as Chronic BCR inh 6%.
Screening NC1=NC(=O)/C(=C/C=C/c2cccs2)S1 returned IL1B secr inh -18, SW480 rereplic -1%, DT40 TDP1 CPT -21%, TDP1 cell noCPT inconclusive and MCF10A rerep 16%.
COc1ccc(Cl)cc1NC(=O)CCCn1c(C)c2cnn(-c3ccccc3)c(=O)c2c1C was read as DT40 TDP1 CPT 23µM* and TDP1 cell noCPT inconclusive.
Cc1nnc(N2C(=O)C(=O)/C(=C(/O)c3ccc4c(c3)OCCO4)C2c2ccc([N+](=O)[O-])cc2)s1 (stereo not drawn) was read as Chronic BCR inh 7%.
Screening O=C(Nc1ccc(CN2CCCCC2)cc1)Nc1ccc(Br)cc1Cl returned IL1B secr inh -85*, SW480 rereplic inconclusive, DT40 TDP1 CPT 18µM*, TDP1 cell noCPT 16µM*, MCF10A rerep 16µM* and Chronic BCR inh 8%.
`Cc1ccc(/C=N/n2cnc3sc4c(c3c2=O)CCCC4)o1` gave IL1B secr inh -58*, SW480 rereplic inconclusive, DT40 TDP1 CPT -21%, TDP1 cell noCPT -18%, MCF10A rerep inconclusive and Chronic BCR inh -4%.
`COc1ccc(-c2noc(N3CCC(C(=O)Nc4ccc(C)c(F)c4)CC3)n2)cc1OC` gave DT40 TDP1 CPT inconclusive and TDP1 cell noCPT 16µM*.
For CCc1noc2c1/C(=N\O)CC(c1ccccc1)C2 (stereo not drawn) the results were IL1B secr inh -12, SW480 rereplic 0%, DT40 TDP1 CPT inconclusive, TDP1 cell noCPT 16µM*, MCF10A rerep 11% and Chronic BCR inh inconclusive.
`CCOC(=O)c1nc(NNC(=O)c2ccc([N+](=O)[O-])cc2)sc1C` gave IL1B secr inh -7, SW480 rereplic 3.7µM*, DT40 TDP1 CPT inconclusive, TDP1 cell noCPT inconclusive, MCF10A rerep 25% and Chronic BCR inh 0%.
For COc1cccc(CC2(CO)CCCN(Cc3cn(C)c4ccccc34)C2)c1 (stereo not drawn) the results were IL1B secr inh -12, SW480 rereplic -76%, DT40 TDP1 CPT 21µM*, TDP1 cell noCPT 23µM*, MCF10A rerep inconclusive and Chronic BCR inh inconclusive.
`CCCNC(=O)C1(CC2CC(c3ccccc3)=NO2)CCN(C(=O)OC(C)(C)C)CC1` (stereo not drawn) gave IL1B secr inh -13, SW480 rereplic 2%, DT40 TDP1 CPT inconclusive, TDP1 cell noCPT inconclusive and MCF10A rerep 18%.
`CCCOc1cccc(C(=O)N(Cc2ccc(OC)c(OC)c2)C2CCS(=O)(=O)C2)c1` (stereo not drawn) gave IL1B secr inh -10, SW480 rereplic -1%, DT40 TDP1 CPT -9%, TDP1 cell noCPT -10%, MCF10A rerep -2% and Chronic BCR inh inconclusive.
`Cc1cccc(/C=C2\Oc3cc(OS(C)(=O)=O)ccc3C2=O)c1` gave IL1B secr inh -56*, SW480 rereplic 0%, DT40 TDP1 CPT inconclusive, TDP1 cell noCPT inconclusive, MCF10A rerep 27% and Chronic BCR inh -1%.
CCCCN(C(=O)CSCc1c(C)noc1C)c1c(N)n(CCCC)c(=O)[nH]c1=O was read as IL1B secr inh 13, SW480 rereplic -6%, DT40 TDP1 CPT -3%, TDP1 cell noCPT -6%, MCF10A rerep -3% and Chronic BCR inh 2%.
`O=C(CSc1ccc(S(=O)(=O)N2CCCC2)cn1)Nc1ccc([N+](=O)[O-])cc1C(F)(F)F` gave IL1B secr inh -12, SW480 rereplic 4%, DT40 TDP1 CPT inconclusive, TDP1 cell noCPT inconclusive and MCF10A rerep 18%.
For Clc1ccc(CNc2nc3ccccc3c3nc(-c4cccnc4)nn23)cc1 the results were DT40 TDP1 CPT -21% and TDP1 cell noCPT inconclusive.
`CN(C(=O)Nc1ccccc1)C1CCS(=O)(=O)C1` (stereo not drawn) gave IL1B secr inh 34, SW480 rereplic -3%, DT40 TDP1 CPT 2%, TDP1 cell noCPT 7%, MCF10A rerep -1% and Chronic BCR inh 8%.
Cc1ccccc1Oc1ccc2c(c1)[C@@H]1C[C@H](N(C)C(=S)Nc3ccc(F)cc3)[C@H]([C@H](C)O)C(=O)N1CC2 was read as IL1B secr inh inconclusive, DT40 TDP1 CPT 21µM* and TDP1 cell noCPT inconclusive.
O=C(Nc1cccc([N+](=O)[O-])c1)c1ccc([N+](=O)[O-])o1 was read as IL1B secr inh -103*, DT40 TDP1 CPT 1.8µM* and TDP1 cell noCPT 3.7µM*.
For CCC(C)NC(=O)c1sc2nc3n(c(=O)c2c1C)CCC3 (stereo not drawn) the results were DT40 TDP1 CPT 1% and TDP1 cell noCPT -8%.
For COc1cccc(CNc2nc3cc(-c4ccccc4)sc3c(=O)n2C)c1 the results were IL1B secr inh -23, DT40 TDP1 CPT inconclusive and TDP1 cell noCPT inconclusive.
For COc1ccc2c(c1)C(=O)CC2 the results were DT40 TDP1 CPT -6% and TDP1 cell noCPT -2%.
For Cc1noc(C)c1-c1cc(NCc2cccs2)ncn1 the results were DT40 TDP1 CPT inconclusive and TDP1 cell noCPT -28%.
Fc1ccc(CNc2ncnc3c2cnn3-c2ccccc2)cc1 was read as IL1B secr inh -9, SW480 rereplic -3%, DT40 TDP1 CPT inconclusive, TDP1 cell noCPT inconclusive and MCF10A rerep 4%.
Screening COc1ccc(CCNC(=O)c2c(O)nc3c(C)cccn3c2=O)cc1 returned DT40 TDP1 CPT 16µM* and TDP1 cell noCPT inconclusive.
For COc1ccc(-n2c(=O)c3c4c(sc3n(Cc3ccc(C)cc3C)c2=O)CCC4)c(OC)c1 the results were DT40 TDP1 CPT 18µM* and TDP1 cell noCPT inconclusive.
